Here are results for four compounds from PubChem BioAssay.

Assay [1] relates to PRMT1 (protein arginine N-methyltransferase 1). The assay is described as follows: PRMT1 binders on small-molecule microarrays, primary screen, biochemical, small-molecule microarray, 635 nm fluorescence (AID 1088).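 Also: binding of Prmt1 protein to compounds spotted on small-molecule microarray slides.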 Particulars: small-molecule microarray binding, higher = more signal.
Assay [2] is described as follows: yeast growth modulation, basal conditions, primary screen, YJM789 clinical isolate, OD600, 24 h (AID 1089).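 Also: growth of clinical yeast isolate S. cerevisiae YJM 789 seeded 1000 cells per well; test concentration not given here.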 The note with it: S. cerevisiae YJM789 growth, higher = more signal, called active from +8 up or from −8 down.
Assay [3] can be described thus: fission yeast growth modulation, primary screen, strain 972, OD600, 24 h, no modulator (AID 1090).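 Also: basal condition with compound alone and no growth modifier present; test concentration not given here.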 Particulars: S. pombe 972 growth, higher = more signal, called active from +8 up or from −8 down.
The nature of assay [4]: S. cerevisiae growth modulation with rapamycin, primary screen, strain BY4716, OD600, 96 h (AID 1091). Also: test concentration not given here. The note with it: higher = more signal, called active from +8 up or from −8 down.
The target of assay [5] is Torsin-1A-interacting protein 2 (Homo sapiens) (UniProt Q8NFQ8). Put plainly: LULL1 binders on small-molecule microarray, primary screen, cell lysate, human LULL1 lysate, 635/667 nm fluorescence (AID 1092).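 Also: probe is lysate of COS7 cells overexpressing human LULL1; score merges per-feature 667 nm fluorescence with signal-to-noise.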 The note with it: hLULL1 lysate binding, 635 nm fluorescence, higher = more signal.
The nature of assay [6]: E. coli growth modulation, two-sided OD650, primary screen, E. coli filamentation project, strain DRC41, 24 h (AID 1093).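 Also: MC1000 strain lacking acrAB efflux and sulA so SOS filamentation is blocked; test concentration not given here.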 Particulars: OD650, 24 h, higher = more signal, called active from +8 up or from −8 down.
Assay [7] is described as follows: small-molecule microarray binders of probe aLefty2, primary screen, biochemical, biotinylated probe, 635/667 nm fluorescence (AID 1094).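 Also: score merges spot fluorescence near 667 nm with spot signal-to-noise ratio.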 Particulars: higher = more signal.
In assay [8] the test system is Noggin (protein binding on small-molecule microarray). The assay is described as follows: Noggin binders on small-molecule microarray, primary screen, biochemical, 635/667 nm fluorescence (AID 1095).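 Also: score merges 667 nm feature fluorescence with signal to noise over triplicate slides.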 Particulars: 635 nm fluorescence, higher = more signal.
Assay [9] addresses Neurogenic locus notch homolog protein 3 (Homo sapiens) (UniProt Q9UM47). The assay is described as follows: NOTCH3 binders on small-molecule microarray, primary screen, biochemical, 635/667 nm fluorescence (AID 1096). Particulars: NOTCH3 binding, 635 nm fluorescence, higher = more signal.
Assay [10] can be described thus: small-molecule microarray binders of probe aEGFR, primary screen, biochemical, biotinylated probe, 635/667 nm fluorescence (AID 1097).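 Also: probe is a biotinylated anti-EGFR antibody binding compounds printed on slides; score combines fluorescence near 667 nm and signal to noise of each spot.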 Particulars: higher = more signal.

Each structure is given as a SMILES string. Active and inactive are the calls of the source.

Sequence of Neurogenic locus notch homolog protein 3 (Homo sapiens) (Q9UM47 whole entry, looked up): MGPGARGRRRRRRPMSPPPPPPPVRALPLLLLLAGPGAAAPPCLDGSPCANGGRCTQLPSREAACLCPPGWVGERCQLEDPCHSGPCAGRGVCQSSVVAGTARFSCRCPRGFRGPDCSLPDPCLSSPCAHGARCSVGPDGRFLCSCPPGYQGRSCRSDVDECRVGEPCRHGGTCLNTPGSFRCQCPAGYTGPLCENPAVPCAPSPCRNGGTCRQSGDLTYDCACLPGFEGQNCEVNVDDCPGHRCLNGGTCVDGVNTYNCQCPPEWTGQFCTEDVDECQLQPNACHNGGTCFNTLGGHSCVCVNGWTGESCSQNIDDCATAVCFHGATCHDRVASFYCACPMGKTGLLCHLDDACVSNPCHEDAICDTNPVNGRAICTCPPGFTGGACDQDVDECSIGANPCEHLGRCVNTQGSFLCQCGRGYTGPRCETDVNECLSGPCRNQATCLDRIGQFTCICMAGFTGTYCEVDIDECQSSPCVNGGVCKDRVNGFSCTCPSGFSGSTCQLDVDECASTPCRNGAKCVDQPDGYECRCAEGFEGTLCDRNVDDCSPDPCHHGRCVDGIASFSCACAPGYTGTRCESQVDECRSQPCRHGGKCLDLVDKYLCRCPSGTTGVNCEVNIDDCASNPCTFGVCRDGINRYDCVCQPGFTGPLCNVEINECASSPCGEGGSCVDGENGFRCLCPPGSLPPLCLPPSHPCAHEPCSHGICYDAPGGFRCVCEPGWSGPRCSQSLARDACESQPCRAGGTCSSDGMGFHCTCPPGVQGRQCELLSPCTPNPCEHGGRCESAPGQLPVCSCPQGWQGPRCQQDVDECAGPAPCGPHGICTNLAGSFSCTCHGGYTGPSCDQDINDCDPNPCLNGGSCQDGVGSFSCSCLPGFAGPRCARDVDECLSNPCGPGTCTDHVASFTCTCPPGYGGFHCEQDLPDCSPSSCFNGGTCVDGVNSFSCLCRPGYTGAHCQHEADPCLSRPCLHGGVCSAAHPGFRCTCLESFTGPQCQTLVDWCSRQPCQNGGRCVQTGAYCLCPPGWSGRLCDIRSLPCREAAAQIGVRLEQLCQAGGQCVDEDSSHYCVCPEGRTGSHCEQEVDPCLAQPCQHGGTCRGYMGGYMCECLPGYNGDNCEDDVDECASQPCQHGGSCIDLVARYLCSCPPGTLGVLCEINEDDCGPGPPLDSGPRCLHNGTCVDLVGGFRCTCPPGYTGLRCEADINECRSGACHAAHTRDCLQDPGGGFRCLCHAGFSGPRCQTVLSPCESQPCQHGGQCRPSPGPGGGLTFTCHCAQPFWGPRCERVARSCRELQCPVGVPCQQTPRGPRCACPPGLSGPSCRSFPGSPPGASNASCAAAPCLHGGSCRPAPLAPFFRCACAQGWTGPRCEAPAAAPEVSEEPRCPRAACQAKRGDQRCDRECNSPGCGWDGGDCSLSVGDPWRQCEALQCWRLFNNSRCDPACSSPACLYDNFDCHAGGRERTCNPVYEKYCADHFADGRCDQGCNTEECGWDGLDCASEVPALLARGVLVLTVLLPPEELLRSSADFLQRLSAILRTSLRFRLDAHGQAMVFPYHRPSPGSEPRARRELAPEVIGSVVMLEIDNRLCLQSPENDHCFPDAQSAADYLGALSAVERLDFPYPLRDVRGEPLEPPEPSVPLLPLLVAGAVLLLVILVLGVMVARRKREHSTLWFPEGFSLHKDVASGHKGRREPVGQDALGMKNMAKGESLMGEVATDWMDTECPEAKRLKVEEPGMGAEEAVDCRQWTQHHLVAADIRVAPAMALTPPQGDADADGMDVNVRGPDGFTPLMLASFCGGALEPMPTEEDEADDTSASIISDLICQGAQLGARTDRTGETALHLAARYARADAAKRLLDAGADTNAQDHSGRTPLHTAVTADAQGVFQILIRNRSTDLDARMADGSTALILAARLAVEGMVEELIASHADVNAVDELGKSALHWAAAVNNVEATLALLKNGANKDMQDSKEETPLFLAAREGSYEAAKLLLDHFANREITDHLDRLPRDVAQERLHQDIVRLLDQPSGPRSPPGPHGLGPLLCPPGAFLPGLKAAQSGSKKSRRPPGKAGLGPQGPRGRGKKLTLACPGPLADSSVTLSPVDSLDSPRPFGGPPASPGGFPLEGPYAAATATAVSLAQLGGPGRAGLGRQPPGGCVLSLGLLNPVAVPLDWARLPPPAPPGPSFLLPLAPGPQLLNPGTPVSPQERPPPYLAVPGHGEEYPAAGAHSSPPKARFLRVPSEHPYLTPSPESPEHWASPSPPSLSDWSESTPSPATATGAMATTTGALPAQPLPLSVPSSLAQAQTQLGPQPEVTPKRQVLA
Sequence of Torsin-1A-interacting protein 2 (Homo sapiens) (Q8NFQ8 whole entry, looked up): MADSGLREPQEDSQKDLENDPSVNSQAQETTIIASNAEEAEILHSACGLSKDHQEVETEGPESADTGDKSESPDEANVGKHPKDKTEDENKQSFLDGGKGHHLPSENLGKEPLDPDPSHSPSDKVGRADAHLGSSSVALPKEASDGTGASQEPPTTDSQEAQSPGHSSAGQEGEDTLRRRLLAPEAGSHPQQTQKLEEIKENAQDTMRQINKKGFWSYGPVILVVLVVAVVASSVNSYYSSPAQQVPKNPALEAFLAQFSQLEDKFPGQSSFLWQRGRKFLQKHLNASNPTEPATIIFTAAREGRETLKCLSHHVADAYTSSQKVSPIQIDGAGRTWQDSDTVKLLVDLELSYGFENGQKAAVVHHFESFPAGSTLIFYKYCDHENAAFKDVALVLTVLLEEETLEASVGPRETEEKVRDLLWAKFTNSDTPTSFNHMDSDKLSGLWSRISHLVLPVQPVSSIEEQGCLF

As to `CC(C)(C)OC(=O)CC[C@]1(C(=O)N2CCCCC2)N=C(c2ccc(OCCCO)cc2)O[C@H]1c1ccccc1N=[N+]=[N-]`, the composite z-score in assay [1] was found to be 1.54; in [5] it was 3.05; in assay [7], 0.292; in [8] it was 1.21; in assay [9] it was 1.01; in [10], 0.872. The z-score in [2] is 0.589 (inactive); in assay [3] it was 0.402 (inactive); in [4], 0.73 (inactive); in assay [6], 1.62 (inactive).

With `CCOC(=O)C[C@H]1[C@H](OC(=O)c2ccccc2-c2ccccc2)[C@@H](NC(=O)c2ccc3ccccc3c2)c2cc(OCCCO)ccc2N1C(=O)c1ccc2ccccc2n1`, the composite z-score in assay [1] was 0.389; in [5], 0.998; in [7] it was -0.102; in [8] it was 0.526; in assay [9], 0.818; in assay [10], -0.111. Moreover, the z-score in assay [2] is 0.47 (inactive); in [3] it was 0.623 (inactive); in assay [4] it was 0.136 (inactive); in [6] it was -0.263 (inactive).

Turning to `O=C1C2C=CC(C(O)c3ccc(B(O)O)cc3)N(Nc3ccccc3)C2C(=O)N1c1ccccc1` (stereo not given), the composite z-score in [1] was -0.592; in assay [5], 0.935; in assay [7], 0.229; in [8] it was -1.11; in assay [9], -0.085; in assay [10] it was -0.041. Further, the z-score is 0.428 (inactive) in assay [2], -4.7 (inactive) in [3], 0.642 (inactive) in [4] and -1.2 (inactive) in assay [6].

For `[N-]=[N+]=NCc1ccccc1C[C@]1(C(=O)O)N=C(c2ccc(OCCCO)cc2)O[C@H]1c1ccccc1`, the composite z-score is 1.01 in assay [1]; 1.86 in assay [5]; -0.0221 in assay [7]; -0.985 in assay [8]; 0.204 in assay [9]; -0.232 in assay [10]. Besides, the z-score in [2] is -0.143 (inactive); in assay [3] it was -0.305 (inactive); in [4], -1.36 (inactive); in assay [6], 0.279 (inactive).
